# What was measured:
# [1] = molecular target: T1, Aspartate--tRNA(Asp/Asn) ligase (Mycobacterium tuberculosis (strain ATCC 25618 / H37Rv)) (UniProt P9WFW3); test: Assay for Asp RNA synthetase-1 from Mycobacterium tuberculosis; type: functional; set-up: scale not given: direction of the effect not stated beside the values; conditions: 30 µM; note: in the data most compounds retested in dose-response had high values
# T1 sequence (whole entry): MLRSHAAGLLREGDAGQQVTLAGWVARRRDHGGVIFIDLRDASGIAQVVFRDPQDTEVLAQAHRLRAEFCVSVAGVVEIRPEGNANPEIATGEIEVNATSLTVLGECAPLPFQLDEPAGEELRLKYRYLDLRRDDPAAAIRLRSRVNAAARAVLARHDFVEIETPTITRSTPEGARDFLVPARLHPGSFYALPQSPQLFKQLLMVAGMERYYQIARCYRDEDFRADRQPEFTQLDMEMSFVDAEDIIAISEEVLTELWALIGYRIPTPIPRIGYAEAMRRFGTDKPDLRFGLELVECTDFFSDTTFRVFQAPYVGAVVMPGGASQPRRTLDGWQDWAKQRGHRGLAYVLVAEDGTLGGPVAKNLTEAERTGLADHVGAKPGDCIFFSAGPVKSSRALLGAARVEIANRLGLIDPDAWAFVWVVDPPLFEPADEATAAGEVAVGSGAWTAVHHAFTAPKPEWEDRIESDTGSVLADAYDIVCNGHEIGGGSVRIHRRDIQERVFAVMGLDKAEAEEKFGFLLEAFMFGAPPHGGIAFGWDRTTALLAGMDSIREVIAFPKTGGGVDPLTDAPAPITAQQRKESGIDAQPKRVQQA
# [2] = molecular target: Shiga toxin 2 (Escherichia coli O157:H7) (UniProt P09385+P09386); test: E. coli 0.157:H7 Shiga Toxin SOP - stx2 screening assay; type: functional; set-up: scale not given: direction of the effect not stated beside the values; conditions: 30 µM
Compound,Percent Effect [1] [%],Percent Effect [2] [%]
O=C(CCc1ccccc1)N1CCn2cc(CN3CCCC3)nc2C1,0.131,-15.9
CN(Cc1ncc(-c2ccccc2)o1)CC1CCCN1c1cccnn1 (centres undefined),0.259,5.15
Cc1cccnc1C(=O)N1CCCC(c2[nH]ncc2S(C)(=O)=O)C1 (centres undefined),3.25,15.7
CCOCCC(=O)N1CCCC(c2ncc[nH]2)C1 (centres undefined),-0.374,-22.5
Cn1cccc1C(=O)N1CCN(Cc2ccncc2)c2ncccc2C1,0.0582,-10
CCn1cnnc1C1CCN(C(=O)c2cnc(C3CC3)s2)CC1,-8.99,-7.13
CN1CCN(C(=O)[C@@H]2CCO[C@@H]3CCN(c4ncccn4)C[C@@H]32)CC1,5.45,-16.6
CC(C)(C)c1nnc(CN2CCN(S(C)(=O)=O)CC2)o1,1.17,-26.2
Cc1cc(C(=O)N2CC[C@H](OCC3CC3)[C@@H]2Cc2cccnc2)no1,1.17,1.88
Cc1cc(C(=O)N2Cc3ccccc3OC3(CCOCC3)C2)nc(N)n1,0.67,3.58
CCOc1ccnc(N2CCN(C(=O)C(C)(C)C#N)CC2)n1,4.55,37.3
COc1ncccc1C(=O)Nc1nc2c(s1)CN(S(=O)(=O)C1CC1)CC2,-4.8,-20
CCCN1CCN(C(=O)C(C)n2cc(Br)cn2)CC1 (centres undefined),5.74,-31.6
Cn1ncc(NCc2cccc(COC(C)(C)C)c2)c(Cl)c1=O,-4.13,12
CCOc1ccccc1Nc1nc2c(C)nn(C)c2c(=O)n1C,1.66,-24.7
Cc1ncc(-c2ccnc(N3CCCCC3)n2)c(=O)[nH]1,-2.84,-19.6
CN(CCn1nc2ccccn2c1=O)CC(=O)N1CCCC1,-1.5,-5.38

# — ChEMBL document CHEMBL3988442, “University of Dundee, Small-Polar-MMV Screening Library” (2021)
